Screening results deposited in PubChem BioAssay by National Center for Advancing Translational Sciences (NCATS).
Pf growth 96h: Primary qHTS for delayed death inhibitors of the malarial parasite plastid, 96 hour incubation | P. falciparum luciferase reporter growth, 96 h | Potency, µM (highest dose often 28.7 µM), inactives show at the highest dose activity change, negative = inhibition, most hits filed as inhibitors | 320,000 tested, 6.9% active; also: potency is read from the fitted curve at half-maximal effect; % is scaled to controls: 0 for no effect and ±100 for the full control effect
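Infected RBCs, 2% Hct / 0.05% parasitemia final; luciferase-reporter P. falciparum; cpd 96 h, 37 C, 5% CO2; luciferase detection reagent; luminescence.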
HCMV antiviral: qHTS Assay for inhibitors of the human cytomegalovirus (HCMV) | 410,000 tested, 4.5% active | activity change, negative = inhibition, % at 57.5 µM | HFF cells, HCMV-luciferase reporter, 72 h; stronger effect = lower value | AID 1259415, 2018; in the data active = activity change below about -60%; inconclusive = no clear call, values can overlap the other calls; inactive = above about -39%; also: % is scaled to controls: 0 for no effect and ±100 for the full control effect
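Two compound doses tested in HFFs infected with HCMV-luciferase, MOI 1 PFU/cell, 72 h at 37C. Lysate luminescence read with OneGlo; data normalized against buffer-only and 10uM Salinomycin inhibitor controls.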
Shiga toxin inh: A qHTS for Small Molecule Inhibitors of Shiga Toxin. Vero cells, Shiga toxin protein synthesis inhibition reporter. inhibition, % at 38.7 µM. 290,000 tested, 9.2% active; in the data active = inhibition mostly above about 28%, no sharp cut-off; inactive = mostly below about 43%; also: 0% is about no effect
HCV inhibitor: qHTS Assay for Inhibitors of Hepatitis C Virus (HCV); 340,000 tested, 3.4% active; Huh7.5.1 HCVcc-Cre infection, luciferase reporter, 44 h; AID 651820, 2012; Potency, µM (doses to about 41.8 µM), for inactives: top-dose activity change, negative = inhibition, hits mostly inhibitors; also: potency is read from the fitted curve at half-maximal effect; % is scaled to controls: 0 for no effect and ±100 for the full control effect
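1,000 cells/well; 4 h culture; + compound; + HCVcc-Cre (~0.5 moi); 44 h; luciferase substrate, RT 15 min; read 15 sec.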
CHX counter: Cycloheximide Counterscreen for Small Molecule Inhibitors of Shiga Toxin; cell reporter, cycloheximide protein synthesis inhibition counterscreen; max response, %; 300,000 tested, 12% active; AID 2314, 2010; in the data active = max response mostly above about 13%, no sharp cut-off; inactive = mostly below about 14%; also: read at 38.3 µM for the half of the compounds with a filed dose; 0% is about no effect
Pf growth 48h: Primary qHTS for delayed death inhibitors of the malarial parasite plastid, 48 hour incubation. Potency, µM (titrated, usually from 28.7 µM), inactives show at the highest dose activity change, negative = inhibition, usual class: inhibitors. AID 504832, 2011. P. falciparum luciferase growth in erythrocytes, 48 h. 310,000 tested, 5.9% active; also: potency is read from the fitted curve at half-maximal effect; % is scaled to controls: 0 for no effect and ±100 for the full control effect
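First compound was added to culture medium, then infected red cells at 0.1% parasitemia and 2% hematocrit (final). After incubation at 37 C under 5% CO2, luciferase detection reagent was dispensed and light output recorded.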
* marks the source's active call; other numbers are inactive results; [ ] = remark or other dose. Sampled rows, rich in hits. Any-hit rate of the full collection: about 21%. Unless noted, calls follow the shape of the dose curve; as a rule, active = well fitted inhibition curve with a large enough effect; inconclusive = small, poorly fitted or top-dose-only effect, or another doubt; inactive = no such curve, though single readings can be large or run the other way.

How did COc1cccc(CC(NC(C)=O)C(=O)NC2CCN(C(=O)C3CC3)CC2)c1OC (configuration not stated) do in these assays?
Pf growth 96h: 11.0%; HCMV antiviral: -12.6; Shiga toxin inh: 19.8; HCV inhibitor: -4.3%; CHX counter: -5.6; Pf growth 48h: -19.0%

What do the screens show for `N#CCC(=O)Nc1ccc(C(=O)OCC(=O)NCCCc2ccccc2)cc1`?
Pf growth 96h: 1.17µM*; HCMV antiviral: inconclusive; Shiga toxin inh: 4.1; HCV inhibitor: -1.7%; CHX counter: -1.4; Pf growth 48h: -78.8%

What do the screens show for `NS(=O)(=O)c1ccc(CCNC(=O)c2ccc3c(c2)N(Cc2ccccc2)CCS3)cc1`?
Pf growth 96h: 110.9%; HCMV antiviral: -64.2*; Shiga toxin inh: -4.9; HCV inhibitor: -11.9%; CHX counter: -5.6; Pf growth 48h: inconclusive

How did CC1=NCCN1CCNC(=O)Nc1cc(C)cc(C)c1 do in these assays?
Pf growth 96h: 16.9%; HCMV antiviral: -24.1; Shiga toxin inh: 17.0; HCV inhibitor: 0.6%; CHX counter: 7.5; Pf growth 48h: 1.7%

What do the screens show for `COc1ccc(S(=O)(=O)N2Cc3ccccc3CC2C(=O)Nc2cccc(C)c2)cc1OC` (configuration not stated)?
HCMV antiviral: 15.6

Results for CCOC(=O)c1c(NC(=O)c2cc3nc(-c4ccccc4)cc(C(F)(F)F)n3n2)sc2c1CCC(C)C2 (configuration not stated) ?
HCMV antiviral: 6.2

How did O=C(Nc1cc(Cl)cc(Cl)c1)Nc1cnccn1 do in these assays?
Pf growth 96h: 73.4%; HCMV antiviral: -38.4; Shiga toxin inh: -9.3; HCV inhibitor: -22.1%; CHX counter: -2.5; Pf growth 48h: inconclusive

How did Cc1cc(C)n2nc(C(=O)N/N=C/c3cccs3)nc2n1 do in these assays?
Pf growth 96h: 18.8%; HCMV antiviral: -14.1; Shiga toxin inh: 16.7; HCV inhibitor: 9.9%; CHX counter: 8.4; Pf growth 48h: 5.7%

How did O=C(Nc1ccnc(=O)[nH]1)c1sc2ccccc2c1Cl do in these assays?
Pf growth 96h: 98.1%; HCMV antiviral: -17.9; Shiga toxin inh: -5.7; HCV inhibitor: 6.7%; CHX counter: -1.3; Pf growth 48h: 54.4%

Results for COc1ccc(/C=C/C(=O)c2ccc(NC3=NCCCS3)cc2)cc1OC ?
Pf growth 96h: inconclusive; HCMV antiviral: 86.6; Shiga toxin inh: -13.4; HCV inhibitor: inconclusive; CHX counter: -0.7; Pf growth 48h: inconclusive

What do the screens show for `CC(OC(=O)C1CCC1)C(=O)Nc1cc(Cl)cc(Cl)c1` (configuration not stated)?
Pf growth 96h: 3.2%; HCMV antiviral: 2.6; HCV inhibitor: 0.5%; Pf growth 48h: 14.6%

How did COc1ccc(NC(=O)C2Cc3c(-c4ccc(Cl)cc4)ccnc3O2)cc1OC (configuration not stated) do in these assays?
HCMV antiviral: -78.4*

Results for CCCCCCC[N+](CC)(CC)CCCCc1ccc(Cl)cc1 ?
Pf growth 96h: 0.465µM*; HCMV antiviral: -100.5*; HCV inhibitor: inconclusive; Pf growth 48h: 0.465µM*

What do the screens show for `CN1CCN(C(=O)COc2ccc(N(C)S(=O)(=O)c3ccc(F)cc3)cc2)CC1`?
Pf growth 96h: -13.1%; HCMV antiviral: 4.8; Shiga toxin inh: -3.4; HCV inhibitor: 0.9%; CHX counter: -1.3; Pf growth 48h: 20.0%

What do the screens show for `Cc1cc(/C=C2\SC(=S)N(Cc3ccco3)C2=O)c(C)n1-c1cccnc1`?
Pf growth 96h: inconclusive; HCMV antiviral: 4.2; Shiga toxin inh: -3.0; HCV inhibitor: inconclusive; CHX counter: 16.0; Pf growth 48h: 2.9%

What do the screens show for `CN(Cc1ccco1)C(=O)Cn1nc(-c2ccc(Cl)cc2)ccc1=O`?
Pf growth 96h: -4.9%; HCMV antiviral: inconclusive; Shiga toxin inh: -10.0; HCV inhibitor: 11.8%; CHX counter: -3.2; Pf growth 48h: -9.7%

What do the screens show for `O=C(NNC(=O)c1csc(-c2cccnc2)n1)c1ccccc1`?
Pf growth 96h: 10.4µM*; HCMV antiviral: 19.3; Shiga toxin inh: 18.2; HCV inhibitor: -3.3%; CHX counter: 30.2*; Pf growth 48h: inconclusive

How did CCC(C(=O)NCCc1ccc(OC)c(OC)c1)n1nc(C)c2sc3ccccc3c2c1=O (configuration not stated) do in these assays?
HCMV antiviral: -9.5

How did COc1ccc(OC)c(-n2c(-c3ccc(O)cc3O)n[nH]c2=S)c1 do in these assays?
Pf growth 96h: 0.0131µM*; HCMV antiviral: 6.7; Shiga toxin inh: -6.8; HCV inhibitor: -4.2%; CHX counter: 6.4; Pf growth 48h: inconclusive

What do the screens show for `COc1cccc2c(=O)n(CC(=O)NC3CCCCC3)ccc12`?
Pf growth 96h: 21.1%; HCMV antiviral: -3.2; Shiga toxin inh: 4.9; HCV inhibitor: inconclusive; CHX counter: 9.8*; Pf growth 48h: 19.8%

How did Cc1nn(C)cc1CN1CCCC(C(=O)c2ccc(-c3ccccc3)c(F)c2)C1 (configuration not stated) do in these assays?
Pf growth 96h: 0.0%; HCMV antiviral: inconclusive; Shiga toxin inh: -16.2; HCV inhibitor: 10µM*; CHX counter: -2.0; Pf growth 48h: 14.7µM*

How did C=CCNC(=O)CN1C(=O)c2cccc3cccc1c23 do in these assays?
Pf growth 96h: 3.8%; HCMV antiviral: 58.5; Shiga toxin inh: -5.2; HCV inhibitor: 8.0%; CHX counter: 1.5; Pf growth 48h: 9.0%

Results for CCCCc1ccc(NC(=O)Nc2cnccn2)cc1 ?
Pf growth 96h: 4.4%; HCMV antiviral: -5.0; Shiga toxin inh: 50.0*; HCV inhibitor: inconclusive; CHX counter: 23.0*; Pf growth 48h: inconclusive

How did Cc1ccc(NC(=O)CSc2nc3ccc(NC(=O)c4cccc(Cl)c4)cc3s2)c(C)c1 do in these assays?
HCMV antiviral: -4.8

What do the screens show for `Cc1c(/C=C/C(=O)c2ccccc2)cnn1C`?
Pf growth 96h: 31.9%; HCMV antiviral: -13.1; Shiga toxin inh: 179.5*; HCV inhibitor: inconclusive; CHX counter: 52.5*; Pf growth 48h: 101.1%

How did Cc1ccc(Cl)cc1N1CCN(C(=O)c2cn(CC(C)C)c(=O)c3c2c2ccccc2n3C)CC1 do in these assays?
HCMV antiviral: 18.6

How did CCCC/C(C)=N/NC(=O)Nc1ccccc1 do in these assays?
Pf growth 96h: 22.8%; HCMV antiviral: 16.5; Shiga toxin inh: 40.6*; HCV inhibitor: 15.0%; CHX counter: 18.0*; Pf growth 48h: 5.2%

What do the screens show for `CN(C)CCCNC(=O)CC(c1ccc(F)cc1)c1ccco1` (configuration not stated)?
Pf growth 96h: inconclusive; HCMV antiviral: -2.3; Shiga toxin inh: -7.2; HCV inhibitor: -7.3%; CHX counter: -4.3; Pf growth 48h: 1.4%

What do the screens show for `COc1cc(O)c(C(CCN2CCOCC2)c2ccc3c(c2)OCO3)c(OC)c1` (configuration not stated)?
Pf growth 96h: 2.33µM*; HCMV antiviral: -4.7; Shiga toxin inh: -3.0; HCV inhibitor: -26.6%[8.37 µM]; CHX counter: -3.4; Pf growth 48h: 1.65µM*
